Wnt bcat act: Wnt/beta-catenin pathway activators, primary screen, cell-based, plate reader, single point; Wnt/beta-catenin reporter cell assay, activator; activation, % at 9.35 µM; actives 1.2% (n = 300,000); AID 743398, 2014; in the data active = activation above about 30%, passing the limit was not always enough; inconclusive = no clear call, values can overlap the other calls
MITF TRPM1 HTS: activators of MITF-driven TRPM1 promoter reporter, primary screen, cell-based, SK-MEL-5, luciferase, single point; activation, % at 12.5 µM; actives 0.75% (n = 300,000); SK-MEL-5 TRPM1-promoter luciferase, 24 h; % of positive control, neutral wells = 0;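 active = mean activation of at least 80% with every replicate also reaching 80%; inconclusive = mean reaches 80% but some replicate falls short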
FXN GAA850 act: FXN promoter activators, primary screen, cell-based, luciferase luminescence, HEK293 lucGAA850; HEK293 lucGAA850 FXN promoter luciferase reporter, 24 h; percent of 10 µM SAHA response; activation, % at 6 µM; actives 0.56% (n = 360,000);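 active = activation above the average of all compounds screened plus 3 SD, cutoff fixed separately per campaign, cut at about 7.5% in these data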
esBAF inh: Bmi1 luciferase reporter increase in mESCs, primary screen, esBAF inhibitor project, mouse ES cells, Bmi1 luciferase knock-in, single point | 24 h; 100% = twice the neutral-well signal | reporter increase, % at 12.5 µM | actives 2% (n = 350,000) | AID 602393, 2012; in the data active = activation above about 40%; inconclusive = no clear call, values can overlap the other calls;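 also: a rise in the Bmi1 reporter signal indicates esBAF inhibition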
Large screens that a line does not name were inactive. An excerpt weighted towards active compounds, which were near 2.8% of everything screened.

COC(=O)c1ccc(/C=N/Nc2nc(C)c(C)s2)cc1	Wnt bcat act 34 (no result: MITF TRPM1 HTS, esBAF inh)
C[C@H]1CN([C@@H](C)CO)S(=O)(=O)c2ccc(Br)cc2O[C@H]1CN(C)S(=O)(=O)c1ccc(F)cc1	none (no result: Wnt bcat act, MITF TRPM1 HTS, FXN GAA850 act)
CC(C)CC#Cc1cnc2c(c1)C(=O)N([C@H](C)CO)C[C@H](C)[C@H](CN(C)Cc1ccccc1C(=O)O)O2	none (no result: Wnt bcat act, MITF TRPM1 HTS, FXN GAA850 act)
O=C(CCSc1ccc(Cl)cc1)NC12CC3CC(CC(C3)C1)C2	esBAF inh 50 (no result: MITF TRPM1 HTS)
CC(NS(=O)(=O)c1cccc(Cl)c1)C(=O)Nc1ccc(-c2nc3ccccc3s2)cc1 (stereo unspecified)	MITF TRPM1 HTS inconclusive
C[C@H]1CN([C@@H](C)CO)C(=O)c2cc(/C=C/c3ccccc3)cnc2O[C@H]1CN(C)C(=O)Nc1ccc(C(F)(F)F)cc1	none (no result: Wnt bcat act, MITF TRPM1 HTS, FXN GAA850 act)
Cc1ccc(S(=O)(=O)N(C)CC(=O)Nc2cc(C)ccn2)cc1	Wnt bcat act 38, esBAF inh 66
Cc1ccc(N(C)/N=C/c2ccc(Cl)cc2Cl)nn1	MITF TRPM1 HTS 99, esBAF inh 42
C[C@H](CO)N1C[C@H](C)[C@H](CN(C)Cc2ccc(Cl)c(Cl)c2)Oc2ccc(NS(=O)(=O)c3cn(C)cn3)cc2C1=O	none (no result: Wnt bcat act, MITF TRPM1 HTS, FXN GAA850 act)
CC(=O)Nc1cc(C(=O)OCC(=O)c2ccc(C)cc2)ccc1C	Wnt bcat act inconclusive, esBAF inh 78
COCC(=O)Nc1ccc2c(c1)[C@@H]1C[C@H](CC(=O)NCc3ccc(-c4ccccc4)cc3)O[C@@H](CO)[C@@H]1O2	none (no result: Wnt bcat act, MITF TRPM1 HTS, FXN GAA850 act)
CNC[C@H]1Oc2ccc(NC(=O)NC3CCCCC3)cc2C(=O)N([C@H](C)CO)C[C@H]1C	none (no result: Wnt bcat act, MITF TRPM1 HTS, FXN GAA850 act)
CCOc1ccc(CCNC(=O)c2ccc3ccccc3n2)cc1OCC	esBAF inh 57
CO[C@H]1CN(C)C(=O)c2ccc(NC(=O)C3CCC3)cc2OC[C@@H](C)N(Cc2ccncc2)C[C@H]1C	none (no result: Wnt bcat act, MITF TRPM1 HTS, FXN GAA850 act)
COc1ccc(NC(=O)N(C)C[C@@H]2Oc3ccc(NC(=O)C4CCCCC4)cc3C(=O)N([C@H](C)CO)C[C@@H]2C)cc1	none (no result: Wnt bcat act, MITF TRPM1 HTS, FXN GAA850 act)
OCC1OC(n2ccc3c(SCc4ccccc4)ncnc32)C(O)C1O (stereo unspecified)	Wnt bcat act 32, esBAF inh 88
CCC(=O)N(C)C[C@H]1Oc2cc(-c3ccc(OC)cc3)ccc2S(=O)(=O)N([C@H](C)CO)C[C@@H]1C	none (no result: Wnt bcat act, MITF TRPM1 HTS, FXN GAA850 act)
O=C1/C(=C/c2ccco2)CCC1C1CCCC1 (stereo unspecified)	Wnt bcat act 38
COc1ccc(-c2cn(-c3ccccc3)c(=S)[nH]2)cc1OC	esBAF inh 44
Brc1c(CSc2nc3ccccc3o2)nc2ncccn12	Wnt bcat act 49 (no result: MITF TRPM1 HTS)
O=C(C1CC1)N1CC[C@H]2[C@H](CO)Nc3ccc(Br)cc3[C@H]21	none (no result: Wnt bcat act, MITF TRPM1 HTS, FXN GAA850 act)
CCOC(=O)c1sc(NC(=O)Nc2ccc(Cl)cc2)nc1C	Wnt bcat act 39, esBAF inh 61 (no result: MITF TRPM1 HTS)
COc1cccc(S(=O)(=O)N[C@@H]2CC[C@H](CCNC(=O)Cc3ccncc3)O[C@H]2CO)c1	none (no result: Wnt bcat act, MITF TRPM1 HTS, FXN GAA850 act)
C[C@H](CO)N1C[C@H](C)[C@H](CN(C)S(=O)(=O)c2cccs2)Oc2c(NS(=O)(=O)c3cn(C)cn3)cccc2C1=O	none (no result: Wnt bcat act, MITF TRPM1 HTS, FXN GAA850 act)
CC(=O)Nc1cc(C(=O)OCC(=O)c2ccc(Cl)cc2Cl)ccc1C	none (no result: Wnt bcat act, MITF TRPM1 HTS)
O=C(CN1CCOCC1)N1CCCCN2[C@@H](CO)[C@@H](c3ccc(/C=C/c4ccccc4)cc3)[C@@H]2C1	none (no result: Wnt bcat act, MITF TRPM1 HTS, FXN GAA850 act)
CNC(=O)C[C@H]1CC[C@@H]2[C@H](COC[C@@H](O)CN2C(=O)Nc2ccc3c(c2)OCO3)O1	none (no result: Wnt bcat act, MITF TRPM1 HTS, FXN GAA850 act)
Cc1cc(NC(C)c2ccccc2)n2ncc(-c3ccccc3)c2n1 (stereo unspecified)	MITF TRPM1 HTS 121.7, esBAF inh 59.2
Brc1ccccc1OCCOc1cccc2cccnc12	none (no result: esBAF inh)
O=C(Nc1ccccc1Cl)c1cccc(COc2cc(Cl)ccc2Cl)c1	Wnt bcat act 38 (no result: esBAF inh)
Cc1ccc(OCC(=O)Nc2ccccc2C(N)=O)cc1	Wnt bcat act 57, esBAF inh inconclusive
C[C@H]1CN([C@@H](C)CO)C(=O)Cc2cc(NC(=O)CCC(F)(F)F)ccc2O[C@H]1CN(C)Cc1ccccc1	none (no result: Wnt bcat act, MITF TRPM1 HTS, FXN GAA850 act)
Fc1ccccc1CSc1nnc(-c2ccccc2)o1	Wnt bcat act 68, MITF TRPM1 HTS 103
Cc1nn(-c2ccc3ccccc3c2)c(=O)c2ccccc12	Wnt bcat act 61 (no result: esBAF inh)
CCOC(=O)c1c(C)oc2ccc(NS(=O)(=O)c3cccs3)cc12	none (no result: esBAF inh)
Cc1noc(C)c1S(=O)(=O)N(C)C[C@H]1OCCCC[C@@H](C)Oc2ccc(NC(=O)C3CCCCC3)cc2C(=O)N([C@@H](C)CO)C[C@@H]1C	none (no result: Wnt bcat act, MITF TRPM1 HTS, FXN GAA850 act)
